# Source: PubChem BioAssay (NCI)
# Compounds without any hit were thinned out: in the full panel of roughly 83,000, 20% have a hit.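 Compound tested at a single concentration for 48 hours in 96-well plates; a percent growth value below 10 was scored as active.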 A number with no mark means an inactive call. Activity calls are given as the source filed them.
# System: OVCAR-3 ovarian
# Experiment: NCI-60 one-dose screen, 48 h (100 = growth as untreated, 0 = no growth, -100 = all killed)
# Conditions: 10 µM unless noted
row,SMILES,growth
1,O=S(=O)(NCCCNc1cc(-c2cn(-c3ccccc3)nc2-c2cccc(O)c2)ccn1)c1ccc(Cl)cc1,26.6%
2,COc1ccc(-c2nc3sccn3c2-c2ccnc(NCCCNS(=O)(=O)c3ccc(C)cc3)n2)cc1,45.4%
3,O=C1c2ccccc2C(=O)c2c1oc1oc3c(c(=O)c21)c(=O)n(-c1ccccc1)c1ccccc31,2.15% (active)
4,C#CCC1(c2ccc(F)c(F)c2)NS(=O)(=O)c2ccccc21 (stereo not drawn),109%
5,Cc1nc(Nc2cccnc2)sc1C(=O)/C=C/c1ccc(F)cc1,5.9% (active)
6,CCC#CC[C@H]1C/C=C2/C(=O)C=C[C@@H]2C/C=C\CCCC(=O)O1,6.81% (active)
7,CNC(=O)Cc1nc(-c2cccc(NS(=O)(=O)c3c(F)cccc3F)c2F)c(-c2ccnc(Nc3ccccc3)n2)s1,77.2%
8,CC(=O)Nc1ccc2c(c1)/C(=C\C=C/c1ccc([N+](C)(C)C)cc1)c1ccccc1-2,78%
9,COc1cc(OC)cc(-c2n[nH]nc2-c2ccc3c(c2)OCO3)c1,10%
10,O=C1CCC/C=C\C[C@H]2C=CC(=O)/C2=C/C[C@H](C/C=C\CC(F)(F)F)O1,-69.7% (active)
11,O=C(Nc1cccc(Cl)c1)c1cc([N+](=O)[O-])ccc1O,42%
12,O=C1N=C(c2c(-c3[nH]c(=O)c4ccc(Br)cc4c3O)c(O)c3ccccc3c2O)C(=O)c2cc(Br)ccc21,-81.5% (active)
13,COc1cc(-n2nc(C(=O)Nc3ccc(C(=O)O)cc3)nc2-c2ccccc2)cc(OC)c1OC,94.4%
14,COc1ccc(OC)c(-c2ccc(-c3ccccc3N)c3[nH]c4ccccc4c23)c1,75.1%
15,COc1ccc(S(=O)(=O)Nc2cc(/C=C\c3cc(OC)c(OC)c(OC)c3)cc(OC)c2OC)cc1OC,-18.2% (active)
16,Cc1cc(NC(=O)COC(=O)c2sc3cc(F)ccc3c2Cl)no1,120%
17,Nc1c(C(=O)Nc2cccc(C(F)(F)F)c2)sc2nc3c(cc12)C(O)CCC3 (stereo not drawn),2.06% (active)
18,CC(=O)C1CCC(C)=CC1=O (stereo not drawn),108%
19,COc1ccc(-c2nc3sccn3c2-c2ccnc(NCCCNS(=O)(=O)c3ccc(F)cc3)n2)cc1,20.9%
20,COc1cc(-c2csc(NC(=O)Nc3ccc(Cl)cc3Cl)n2)cc(OC)c1OC,20.5%

row,SMILES,growth
1,CCSc1nnc(Nc2ccc(C(C)C)cc2)s1,106%
2,CCOC(=O)CC/C(C)=N\Nc1ccc([N+](=O)[O-])cc1,86.1%
3,Cc1ccc2c(c1)C(=O)C(c1c(-c3[nH]c(=O)c4ccc(C)cc4c3O)c(O)c3ccccc3c1O)=NC2=O,-38.7% (active)
4,CN(C)CCCNC(=O)C(c1ccccc1)c1ccccc1,113%
5,COc1ccc(-c2nnc(COc3ccc(NC(=O)Nc4ccc(Cl)c(C(F)(F)F)c4)cc3F)o2)cc1,-0.826% (active)
6,O=c1oc2cc(OS(=O)(=O)c3ccc(F)cc3)ccc2c2c1CCCCC2,77.8%
7,Nc1nc(-c2ccccc2)cs1,102%
8,COc1ccc(C(=O)/C=C/c2cccc([N+](=O)[O-])c2)c(OC)c1,18.6%
9,C=CCOc1cccc(/C=C/C(=O)c2sc(Nc3cccnc3)nc2C)c1,14.9%
10,Cc1cc(Nc2nc(C(=O)Nc3ccccc3)nc3ccccc23)n[nH]1,78.1%
11,CC1CCN(C(=O)CSc2nc3sc4c(c3c(=O)[nH]2)CCCC4)CC1,116%
12,COc1ccc(-c2nc(-c3nc4ccc(F)cc4[nH]3)cc3c2[nH]c2ccccc23)cc1,42.3%
13,CC/C=C\C[C@H](O)C/C=C1/C(=O)C(Cl)=C[C@@H]1C/C=C\CCCC(=O)O,28.9%
14,O=c1[nH]c2ccccc2cc1-c1nnc(Cc2ccccc2)o1,69.6%
15,COc1ccc(C2CC(c3cccs3)=NN2c2ccc(S(=O)(=O)NC(=O)Nc3ccc(C)cc3)cc2)cc1 (stereo not drawn),98.2%
16,CCSc1nnc(NC(=O)COc2ccc(Cl)cc2C)s1,94.8%
17,COc1ccc(Cn2c(SC)nc(=O)n(Cc3ccc(Cl)cc3)c2=O)cc1,102%
18,O=C(Nc1ccc(Br)c(Cl)c1)c1cc(F)ccc1O,12.1%
19,O=C(CCl)NCCNc1nccc(Nc2ccc(S(=O)(=O)Nc3ccccn3)cc2)n1,-6.7% (active)

# System: HS 578T breast
# Experiment: as above
# Conditions: 10 µM unless noted
row,SMILES,growth
1,O=S(=O)(NCCCNc1cc(-c2cn(-c3ccccc3)nc2-c2cccc(O)c2)ccn1)c1ccc(Cl)cc1,5.52% (active)
2,COc1ccc(-c2nc3sccn3c2-c2ccnc(NCCCNS(=O)(=O)c3ccc(C)cc3)n2)cc1,66.2%
3,O=C1c2ccccc2C(=O)c2c1oc1oc3c(c(=O)c21)c(=O)n(-c1ccccc1)c1ccccc31,90.5%
4,C#CCC1(c2ccc(F)c(F)c2)NS(=O)(=O)c2ccccc21 (stereo not drawn),101%
5,Cc1nc(Nc2cccnc2)sc1C(=O)/C=C/c1ccc(F)cc1,96.4%
6,CCC#CC[C@H]1C/C=C2/C(=O)C=C[C@@H]2C/C=C\CCCC(=O)O1,40.2%
7,CNC(=O)Cc1nc(-c2cccc(NS(=O)(=O)c3c(F)cccc3F)c2F)c(-c2ccnc(Nc3ccccc3)n2)s1,64.5%
8,CC(=O)Nc1ccc2c(c1)/C(=C\C=C/c1ccc([N+](C)(C)C)cc1)c1ccccc1-2,25.3%
9,COc1cc(OC)cc(-c2n[nH]nc2-c2ccc3c(c2)OCO3)c1,12.1%
10,O=C1CCC/C=C\C[C@H]2C=CC(=O)/C2=C/C[C@H](C/C=C\CC(F)(F)F)O1,23.2%
11,O=C(Nc1cccc(Cl)c1)c1cc([N+](=O)[O-])ccc1O,41.9%
12,O=C1N=C(c2c(-c3[nH]c(=O)c4ccc(Br)cc4c3O)c(O)c3ccccc3c2O)C(=O)c2cc(Br)ccc21,-21.9% (active)
13,COc1cc(-n2nc(C(=O)Nc3ccc(C(=O)O)cc3)nc2-c2ccccc2)cc(OC)c1OC,97.5%
14,COc1ccc(OC)c(-c2ccc(-c3ccccc3N)c3[nH]c4ccccc4c23)c1,94.3%
15,COc1ccc(S(=O)(=O)Nc2cc(/C=C\c3cc(OC)c(OC)c(OC)c3)cc(OC)c2OC)cc1OC,8.3% (active)
16,Cc1cc(NC(=O)COC(=O)c2sc3cc(F)ccc3c2Cl)no1,123%
17,Nc1c(C(=O)Nc2cccc(C(F)(F)F)c2)sc2nc3c(cc12)C(O)CCC3 (stereo not drawn),51.2%
18,CC(=O)C1CCC(C)=CC1=O (stereo not drawn),122%
19,COc1ccc(-c2nc3sccn3c2-c2ccnc(NCCCNS(=O)(=O)c3ccc(F)cc3)n2)cc1,32.5%
20,COc1cc(-c2csc(NC(=O)Nc3ccc(Cl)cc3Cl)n2)cc(OC)c1OC,34.5%

row,SMILES,growth
1,CCSc1nnc(Nc2ccc(C(C)C)cc2)s1,132%
2,CCOC(=O)CC/C(C)=N\Nc1ccc([N+](=O)[O-])cc1,88.6%
3,Cc1ccc2c(c1)C(=O)C(c1c(-c3[nH]c(=O)c4ccc(C)cc4c3O)c(O)c3ccccc3c1O)=NC2=O,32.4%
4,CN(C)CCCNC(=O)C(c1ccccc1)c1ccccc1,110%
5,COc1ccc(-c2nnc(COc3ccc(NC(=O)Nc4ccc(Cl)c(C(F)(F)F)c4)cc3F)o2)cc1,19.1%
6,O=c1oc2cc(OS(=O)(=O)c3ccc(F)cc3)ccc2c2c1CCCCC2,88%
7,Nc1nc(-c2ccccc2)cs1,104%
8,COc1ccc(C(=O)/C=C/c2cccc([N+](=O)[O-])c2)c(OC)c1,74.6%
9,C=CCOc1cccc(/C=C/C(=O)c2sc(Nc3cccnc3)nc2C)c1,99.9%
10,Cc1cc(Nc2nc(C(=O)Nc3ccccc3)nc3ccccc23)n[nH]1,73.2%
11,CC1CCN(C(=O)CSc2nc3sc4c(c3c(=O)[nH]2)CCCC4)CC1,113%
12,COc1ccc(-c2nc(-c3nc4ccc(F)cc4[nH]3)cc3c2[nH]c2ccccc23)cc1,42.4%
13,CC/C=C\C[C@H](O)C/C=C1/C(=O)C(Cl)=C[C@@H]1C/C=C\CCCC(=O)O,75.9%
14,O=c1[nH]c2ccccc2cc1-c1nnc(Cc2ccccc2)o1,90.1%
15,COc1ccc(C2CC(c3cccs3)=NN2c2ccc(S(=O)(=O)NC(=O)Nc3ccc(C)cc3)cc2)cc1 (stereo not drawn),96%
16,CCSc1nnc(NC(=O)COc2ccc(Cl)cc2C)s1,101%
17,COc1ccc(Cn2c(SC)nc(=O)n(Cc3ccc(Cl)cc3)c2=O)cc1,94%
18,O=C(Nc1ccc(Br)c(Cl)c1)c1cc(F)ccc1O,17.4%
19,O=C(CCl)NCCNc1nccc(Nc2ccc(S(=O)(=O)Nc3ccccn3)cc2)n1,73.1%
